For some of these results: Measured potencies and affinities stand elsewhere. Activity calls are given as the source filed them. Unless noted, how the calls were made is not given here.
Assays:
[1] = antimalarial activity against Dd2 strain (AID 2302;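 active means growth inhibition above 50% at the single 2 µM test dose, taken to imply half-maximal potency below 2 µM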;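 further: 0% = DMSO untreated growth and 100% = chloroquine plus artemisinin killed control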); settings: P. falciparum Dd2 in RBCs, LDH growth readout, 72 h; at 2 µM; stronger effect = higher value
[2] = HepG2 cytotoxicity, primary screen, cytotoxicity control for P. falciparum antimalarial project, cell-based, ATP luminescence (AID 2303;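 active means inhibition above 50%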;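 further: 0% = DMSO wells and 100% = digitonin-killed cells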); settings: HepG2 viability, 24-48 h, at 10 µM, stronger effect = higher value
[3] = target: L-lactate dehydrogenase (Plasmodium falciparum (isolate CDC / Honduras)) (UniProt Q27743); assay: PfLDH activity inhibition – cell lysate, 3D7 strain, counter-screen for P. falciparum growth inhibition project (AID 2304);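 further: 0% = vehicle and 100% = reference inhibitor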; settings: P. falciparum 3D7 crude extract, LDH APAD/NBT absorbance; at 2 µM; stronger effect = higher value
[4] = inhibition of 3D7 malaria parasite growth – strain 3D7 (AID 2306);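 further: 0% = DMSO wells and 100% = chloroquine plus artemisinin control wells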; settings: P. falciparum 3D7 erythrocytic growth, LDH absorbance, 72 h; at 2 µM; stronger effect = higher value
[5] = target: Calcium-dependent protein kinase 1 (Plasmodium falciparum (isolate 3D7)) (UniProt P62344); assay: PfCDPK1 kinase inhibitors, biochemical, TCAMS library (AID 1159585; cut-off not given, nearly all actives have IC50 up to about 0.98 µM;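 further: inhibitors leave more ATP so luminescence rises with inhibition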); settings: recombinant PfCDPK1, Kinase-Glo ATP depletion luminescence
[6] = target: Plasmodium falciparum protein kinase 6 (PK6, PF3D7_1337100) (UniProt Q8IDW1); assay: PfPK6 kinase inhibitors, biochemical, TCAMS library (AID 1159586); settings: recombinant PfPK6, Kinase-Glo ATP depletion luminescence
[7] = target: Protein kinase 7 (PK7), Plasmodium falciparum 3D7 (PF3D7_0213400) (UniProt Q7YTF7); assay: inhibition of Plasmodium PK7 catalytic activity – biochemical, TCAMS antimalarial set, Kinase-Glo luminescence (AID 1159587); settings: recombinant PfPK7, Kinase-Glo ATP depletion luminescence
[8] = target: Calcium-dependent protein kinase 4 (Plasmodium falciparum (isolate 3D7)) (UniProt Q8IBS5); assay: PfCDPK4 kinase inhibitors, biochemical, TCAMS library (AID 1159588; cut-off not given, nearly all actives have IC50 up to about 0.91 µM); settings: recombinant PfCDPK4, Kinase-Glo ATP depletion luminescence
Chain of Calcium-dependent protein kinase 4 (Plasmodium falciparum (isolate 3D7)) (Q8IBS5 whole entry, looked up): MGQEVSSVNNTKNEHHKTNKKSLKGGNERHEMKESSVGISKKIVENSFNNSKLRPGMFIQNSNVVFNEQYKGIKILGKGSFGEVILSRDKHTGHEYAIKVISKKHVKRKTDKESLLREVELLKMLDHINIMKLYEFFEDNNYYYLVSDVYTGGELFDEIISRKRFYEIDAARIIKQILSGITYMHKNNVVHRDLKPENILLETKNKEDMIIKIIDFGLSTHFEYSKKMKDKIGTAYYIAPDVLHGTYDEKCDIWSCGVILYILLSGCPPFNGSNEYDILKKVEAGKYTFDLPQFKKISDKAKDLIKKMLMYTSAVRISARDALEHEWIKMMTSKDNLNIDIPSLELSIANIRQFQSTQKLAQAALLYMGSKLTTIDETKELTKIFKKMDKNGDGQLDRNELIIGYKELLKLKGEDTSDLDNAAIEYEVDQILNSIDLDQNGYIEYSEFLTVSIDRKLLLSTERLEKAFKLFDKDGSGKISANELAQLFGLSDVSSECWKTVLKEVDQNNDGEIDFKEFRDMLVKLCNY

Chain of Calcium-dependent protein kinase 1 (Plasmodium falciparum (isolate 3D7)) (P62344 whole entry, looked up): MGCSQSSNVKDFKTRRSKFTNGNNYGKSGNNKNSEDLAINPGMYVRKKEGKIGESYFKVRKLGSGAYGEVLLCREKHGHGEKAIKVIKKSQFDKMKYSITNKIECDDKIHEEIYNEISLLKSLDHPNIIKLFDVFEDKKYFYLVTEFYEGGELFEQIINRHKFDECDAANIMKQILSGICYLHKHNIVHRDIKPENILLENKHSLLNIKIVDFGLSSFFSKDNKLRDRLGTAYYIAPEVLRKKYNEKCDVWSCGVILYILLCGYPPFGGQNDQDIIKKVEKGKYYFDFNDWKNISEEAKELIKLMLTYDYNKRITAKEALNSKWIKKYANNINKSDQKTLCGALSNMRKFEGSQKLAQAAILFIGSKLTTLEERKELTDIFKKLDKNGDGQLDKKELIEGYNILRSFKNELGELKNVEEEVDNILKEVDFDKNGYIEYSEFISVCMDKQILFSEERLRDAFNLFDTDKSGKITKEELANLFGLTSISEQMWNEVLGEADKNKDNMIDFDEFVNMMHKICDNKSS
Chain of Protein kinase 7 (PK7), Plasmodium falciparum 3D7 (PF3D7_0213400) (Q7YTF7 1-343): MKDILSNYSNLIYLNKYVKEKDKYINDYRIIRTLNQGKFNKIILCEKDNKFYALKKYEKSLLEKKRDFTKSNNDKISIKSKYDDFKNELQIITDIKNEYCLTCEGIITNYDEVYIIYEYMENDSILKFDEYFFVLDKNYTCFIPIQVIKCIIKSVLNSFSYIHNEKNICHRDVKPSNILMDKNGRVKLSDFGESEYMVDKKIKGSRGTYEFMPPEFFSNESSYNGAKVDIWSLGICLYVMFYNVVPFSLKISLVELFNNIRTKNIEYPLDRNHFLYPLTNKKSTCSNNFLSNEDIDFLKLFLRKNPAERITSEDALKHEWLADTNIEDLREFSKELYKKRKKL
Chain of L-lactate dehydrogenase (Plasmodium falciparum (isolate CDC / Honduras)) (Q27743 whole entry, looked up): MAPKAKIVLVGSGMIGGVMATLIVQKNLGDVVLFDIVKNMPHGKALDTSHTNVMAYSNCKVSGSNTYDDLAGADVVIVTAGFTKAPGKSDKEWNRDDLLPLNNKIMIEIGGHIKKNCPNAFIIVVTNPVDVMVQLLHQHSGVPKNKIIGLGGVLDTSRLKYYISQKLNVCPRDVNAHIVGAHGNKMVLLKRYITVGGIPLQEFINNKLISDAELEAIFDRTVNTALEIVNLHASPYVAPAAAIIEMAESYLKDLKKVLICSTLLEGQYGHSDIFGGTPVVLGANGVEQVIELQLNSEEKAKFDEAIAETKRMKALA
Chain of Plasmodium falciparum protein kinase 6 (PK6, PF3D7_1337100) (Q8IDW1 1-305): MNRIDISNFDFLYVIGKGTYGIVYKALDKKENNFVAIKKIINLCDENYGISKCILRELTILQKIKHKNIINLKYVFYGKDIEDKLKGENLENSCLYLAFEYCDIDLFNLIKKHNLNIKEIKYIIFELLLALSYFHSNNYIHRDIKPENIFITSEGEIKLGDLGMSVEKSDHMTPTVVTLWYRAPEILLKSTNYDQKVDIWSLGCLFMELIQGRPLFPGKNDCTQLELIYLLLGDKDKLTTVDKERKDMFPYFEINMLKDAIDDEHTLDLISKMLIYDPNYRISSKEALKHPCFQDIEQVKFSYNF

CC[C@H](NC(=O)c1c(CC2CCN(CC(C)=O)CC2)c(-c2ccccc2)nc2ccccc12)c1ccccc1
inactive: inhibition [2] 7% | inhibition [3] 3% | outcome [5] | outcome [6] | outcome [7] | outcome [8]
active: growth inhibition [1] 96% | growth inhibition [4] 97%

COc1ccc(-c2cc(C(F)(F)F)n3ncc(C(=O)Nc4cc(C)ccc4O)c3n2)cc1OC
active: growth inhibition [1] 100% | growth inhibition [4] 100%
inactive: inhibition [2] 2% | inhibition [3] 0% | outcome [5] | outcome [6] | outcome [7] | outcome [8]

CN1CCC[C@H]1COc1ccc(CN2CC[C@H](NC(=O)c3ccc(Cl)c(Cl)c3)C2)cc1Br
inactive: growth inhibition [1] 20% | inhibition [3] -1% | outcome [5] | outcome [6] | outcome [7] | outcome [8]
active: inhibition [2] 81% | growth inhibition [4] 101%

CC(CNc1ccnc(Nc2ccc3[nH]c(=O)[nH]c3c2)n1)c1ccccc1 (stereo not given)
active: inhibition [2] 50% | growth inhibition [4] 99%
inactive: growth inhibition [1] 2% | inhibition [3] 6% | outcome [5] | outcome [6] | outcome [7] | outcome [8]

O=C(c1cc(-c2ccccc2)n[nH]1)N1CCN(S(=O)(=O)c2ccc(Cl)s2)CC1
inactive: inhibition [2] 9% | inhibition [3] 1% | outcome [5] | outcome [6] | outcome [7] | outcome [8]
active: growth inhibition [1] 81% | growth inhibition [4] 88%

O=[N+]([O-])c1cc(C(c2ccc(O)c([N+](=O)[O-])c2)C(Cl)(Cl)Cl)ccc1O
active: growth inhibition [1] 98% | growth inhibition [4] 93%
inactive: inhibition [2] 2% | inhibition [3] 3% | outcome [5] | outcome [6] | outcome [7] | outcome [8]

Fc1cccc(C=NNc2ccnc3ccc(C(F)(F)F)cc23)c1
active: growth inhibition [1] 97% | growth inhibition [4] 100%
inactive: inhibition [2] -2% | inhibition [3] -4% | outcome [5] | outcome [6] | outcome [7] | outcome [8]

O=C(Nc1cccc(C(F)(F)F)c1)c1ccc(S(=O)(=O)NC2CCN(CC3CCCCC3)CC2)cc1
inactive: growth inhibition [1] -3% | inhibition [2] 25% | inhibition [3] 0% | outcome [5] | outcome [6] | outcome [7] | outcome [8]
active: growth inhibition [4] 83%

CCc1cc2c(cc1CC)CC(NC[C@@H](O)c1ccc(O)c3[nH]c(=O)ccc13)C2
active: growth inhibition [4] 101%
inactive: growth inhibition [1] 9% | inhibition [2] -3% | inhibition [3] -4% | outcome [5] | outcome [6] | outcome [7] | outcome [8]

COc1ccc(C(=O)Nc2ccc3oc(-c4ccc(C(F)(F)F)cc4)cc3c2)cc1CCCN(C)C
inactive: growth inhibition [1] 27% | inhibition [3] -1% | outcome [5] | outcome [6] | outcome [7] | outcome [8]
active: inhibition [2] 98% | growth inhibition [4] 98%

O=C(NCc1cccc2ccccc12)c1ccc(CNC2CCN(Cc3ccccc3)CC2)cc1
inactive: inhibition [2] 15% | inhibition [3] 5% | outcome [5] | outcome [6] | outcome [7] | outcome [8]
active: growth inhibition [1] 88% | growth inhibition [4] 101%

CCc1cn2c3c(cc(C(=O)N[C@@H](Cc4ccccc4)[C@H](O)CNC(C)(C)CCCC(C)C)cc13)N(C)S(=O)(=O)C2
active: growth inhibition [1] 98% | inhibition [2] 71% | growth inhibition [4] 98%
inactive: inhibition [3] 8% | outcome [5] | outcome [6] | outcome [7] | outcome [8]

COc1cc(C(=O)N2CCOC(CCN3CCC[C@H]3C(=O)Nc3ccccc3)(c3ccc(Cl)c(Cl)c3)C2)cc(OC)c1OC (stereo not given in full)
inactive: inhibition [2] 3% | inhibition [3] -2% | outcome [5] | outcome [6] | outcome [7] | outcome [8]
active: growth inhibition [1] 88% | growth inhibition [4] 98%

COc1ccc2nccc([C@@H](O)CN3CCC(NC(=O)C(c4cccs4)N4CCN(c5ccc(F)cc5)CC4)CC3)c2c1 (stereo not given in full)
inactive: growth inhibition [1] 45% | inhibition [2] 9% | inhibition [3] 3% | outcome [5] | outcome [6] | outcome [7] | outcome [8]
active: growth inhibition [4] 97%

COc1ccc2c(OC)c(CNCCCCCCNCc3ccc4cc(OC)ccc4c3OC)ccc2c1
inactive: growth inhibition [1] 49% | inhibition [3] 4% | outcome [5] | outcome [6] | outcome [7] | outcome [8]
active: inhibition [2] 100% | growth inhibition [4] 98%

COc1ccc(C(=O)N2CCC3(CC2)C(=O)N(CC(=O)NCC2CCCCC2)CN3c2ccccc2)c(OC)c1
active: growth inhibition [1] 99% | growth inhibition [4] 100%
inactive: inhibition [2] 6% | inhibition [3] 4% | outcome [5] | outcome [6] | outcome [7] | outcome [8]

O=C(c1ccccc1[N+](=O)[O-])N(Cc1ccccc1)c1ccccn1
inactive: growth inhibition [1] -2% | inhibition [2] 0% | inhibition [3] -1% | outcome [5] | outcome [6] | outcome [7] | outcome [8]
active: growth inhibition [4] 91%

CCCCn1c(=N)c(C(=O)NCc2cccnc2)cc2c(=O)n3cccc(C)c3nc21
active: growth inhibition [4] 101%
inactive: growth inhibition [1] 47% | inhibition [2] 7% | inhibition [3] -2% | outcome [5] | outcome [6] | outcome [7] | outcome [8]

CN(C)C(=O)CN1CCN(c2ncnc(N3CCc4c([nH]c5ccccc45)[C@@H]3c3ccc4c(c3)CCO4)n2)CC1
inactive: inhibition [2] 12% | inhibition [3] -1% | outcome [5] | outcome [6] | outcome [7] | outcome [8]
active: growth inhibition [1] 98% | growth inhibition [4] 99%

O=C(N[C@H]1CCN(Cc2ccc(OCCN3CCNCC3)c(Cl)c2)C1)c1ccc(Cl)c(Cl)c1
inactive: growth inhibition [1] 5% | inhibition [3] -1% | outcome [5] | outcome [6] | outcome [7] | outcome [8]
active: inhibition [2] 50% | growth inhibition [4] 101%
